A selection: hits, their analogues and other compounds. The true share with any hit is near 7.4%.
FLuc counter – qHTS profiling assay for firefly luciferase inhibitor/activator using purifed enzyme and Km concentrations of substrates (counterscreen for miR-21 project); Luciferin 4-monooxygenase (Photinus pyralis), P08659; purified FLuc, Km substrates, luminescence inhibition; Potency, µM (series often up to 57.5 µM), without a hit: top-dose activity change, negative = inhibition, hits mostly inhibitors; 360,000 compounds, 6.9% hits; AID 588342, 2011;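 also: plate controls were vehicle for no effect and reference inhibitor for full effect; nearly all actives have a fitted effect of over 55% in size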
Target sequence (P08659 whole entry, looked up): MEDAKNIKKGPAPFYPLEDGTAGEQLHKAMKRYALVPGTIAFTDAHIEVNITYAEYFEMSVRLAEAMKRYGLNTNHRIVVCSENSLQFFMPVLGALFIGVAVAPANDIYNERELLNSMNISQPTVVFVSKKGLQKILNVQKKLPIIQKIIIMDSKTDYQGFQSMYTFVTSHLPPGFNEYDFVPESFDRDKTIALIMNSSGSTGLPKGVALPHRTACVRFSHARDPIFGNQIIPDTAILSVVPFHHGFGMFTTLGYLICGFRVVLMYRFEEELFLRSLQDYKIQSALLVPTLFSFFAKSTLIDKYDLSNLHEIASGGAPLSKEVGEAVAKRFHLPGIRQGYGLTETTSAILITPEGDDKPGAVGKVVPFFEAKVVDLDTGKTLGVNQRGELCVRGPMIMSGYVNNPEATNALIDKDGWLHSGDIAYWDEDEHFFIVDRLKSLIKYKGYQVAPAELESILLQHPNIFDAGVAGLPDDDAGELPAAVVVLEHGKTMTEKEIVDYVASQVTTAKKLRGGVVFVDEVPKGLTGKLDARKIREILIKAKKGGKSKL
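Purified P. pyralis luciferase, 10 nM final, with Km-level 10 uM D-luciferin and 10 uM ATP in 50 mM Tris acetate pH 7.5, 10 mM Mg acetate, 0.01% Tween-20, 0.05% BSA; 6-point qHTS titration about 60 µM downward; luminescence read.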
NPC1 promoter act – qHTS Assay for NPC1 Promoter Activators; Potency, µM (series often up to 9.22 µM), for inactives: top-dose activation, hits mostly activators; 320,000 compounds, 2.4% hits; Huh7 NPC1 promoter luciferase reporter, 24 h; AID 485313, 2010; also: % of control where 0% means no effect; nearly all actives have a fitted effect of over 60% in size
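Luminescence read-out of NPC1 promoter-driven luciferase in stably transfected Huh7 cells; compounds delivered in DMSO and left 24 h at 37C, 5% CO2, qHTS titration format.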
ELG1 genotoxic – qHTS screen for small molecules that induce genotoxicity in human embryonic kidney (HEK293T) cells expressing luciferase-tagged ELG1; HEK293T ELG1-luciferase reporter, luminescence, 16 h; Potency, µM (titrated, usually from 46 µM), for inactives: top-dose activity change, positive = activation, hits mostly activators; 330,000 compounds, 1.3% hits; AID 504466, 2011; also: % of control where 0% means no effect; nearly all actives have a fitted effect of over 60% in size
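Reporter readout depends on ELG1 protein level, which increases with genetic stress. After 16 hr compound exposure at 37 °C, luciferase activity was quantified using ONE-Glo.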
p53 reactivation – qHTS assay for re-activators of p53 using a Luc reporter; H1299 p53-A138V BP100-luciferase reporter, luminescence, 24 h; Potency, µM (titrated, usually from 92.2 µM), inactives show at the top dose activity change, positive = activation, most hits filed as activators; 320,000 compounds, 0.063% hits; also: % of control where 0% means no effect; nearly all actives have a fitted effect of over 45% in size
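H1299 (p53-null), stable ts p53-A138V + BP100-Luc; 1000 cells/well, Opti-MEM/10% FBS; cpd 4 pt, 1:5; 24 h, 37 deg C, 5% CO2; detection reagent 10 min RT; luminescence.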
Rab9 prom act – qHTS Assay for Rab9 Promoter Activators. Huh7 Rab9 promoter-luciferase reporter, luminescence, 24 h. Potency, µM (top dose mostly 9.22 µM), without a hit: at the highest dose activation, negative = inhibition, hits mostly activators. 320,000 compounds, 2.8% hits. AID 485297, 2010; also: % of control where 0% means no effect; nearly all actives have a fitted effect of over 60% in size
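Using Huh7 cells stably transfected with Rab9 promoter–luciferase, compounds were incubated 24 h at 37 °C, 5% CO2; luciferase luminescence was read 10 min after reagent addition.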
SMN2 splice up – qHTS Assay for Enhancers of SMN2 Splice Variant Expression. HEK293 SMN2-luciferase splicing reporter, luminescence, 30-36 h. Potency, µM (doses to about 46.1 µM), for inactives: top-dose activity change, positive = activation, most hits filed as activators. 210,000 compounds, 2.8% hits. AID 1458, 2008; also: % of control where 0% means no effect; nearly all actives have a fitted effect of over 55% in size
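HEK293 cells carry an SMN2 minigene-luciferase reporter in which exon 7 inclusion puts luciferase in frame. Cells were seeded at 2000 cells/well, attached for 10-12 hours, then exposed to compounds for 30-36 hours at 37C before ONE-Glo luminescence.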
An asterisk follows results filed as active; [ ] = remark or other dose. Calls follow the shape of the dose curve; as a rule, active = well fitted curve in the direction sought with a large enough effect; inconclusive = small, poorly fitted or top-dose-only effect, or another doubt; inactive = no such curve, though single readings can be large; an effect the other way counts as inactive or inconclusive. Potency is read from the fitted curve at half-maximal effect.

How did Cc1ccc(-c2nnc(N)o2)cc1 do in these assays?
FLuc counter: inconclusive; NPC1 promoter act: 0%; ELG1 genotoxic: 9%; p53 reactivation: 11%; Rab9 prom act: -1%; SMN2 splice up: 15%

How did CCC(CC)C(=O)Nc1nnc(SCc2cc(=O)c3ccccc3[nH]2)s1 do in these assays?
FLuc counter: -8%

How did CC(C)Cc1nnc(NC(=O)CCC(=O)Nc2ccccc2F)s1 do in these assays?
FLuc counter: 0%; NPC1 promoter act: -4%; ELG1 genotoxic: -1%; p53 reactivation: -1%; Rab9 prom act: 2%

What do the screens show for `CC(C)Cc1nnc(NC(=O)CC(=O)Nc2ccccc2C(=O)O)s1`?
FLuc counter: 15µM*; NPC1 promoter act: 12%; ELG1 genotoxic: 8%; p53 reactivation: 6%; Rab9 prom act: 7%; SMN2 splice up: -10%

What do the screens show for `CCc1ccc(-c2cc(C(=O)Nc3ccc(S(=O)(=O)NC(C)=O)cc3)c3ccccc3n2)cc1`?
FLuc counter: 0.54µM*; NPC1 promoter act: inconclusive; ELG1 genotoxic: 9%; p53 reactivation: 7%; Rab9 prom act: 28%; SMN2 splice up: 4%

How did CCOc1ccc(-c2ccc(SCC(=O)NC3CCCCC3)nn2)cc1 do in these assays?
FLuc counter: 0.38µM*; NPC1 promoter act: 2µM*; ELG1 genotoxic: inconclusive; p53 reactivation: inconclusive; Rab9 prom act: 1.6µM*

How did COc1ccc(Br)cc1C(=O)Nc1ccc(C(=O)O)cc1 do in these assays?
FLuc counter: -14%; NPC1 promoter act: 0%; ELG1 genotoxic: 1%; p53 reactivation: 2%; Rab9 prom act: -4%; SMN2 splice up: 1%

What do the screens show for `O=c1c2ccccc2sn1-c1ccccc1`?
FLuc counter: 7.6µM*; NPC1 promoter act: 10%; ELG1 genotoxic: 17%; p53 reactivation: -20%; Rab9 prom act: 25%; SMN2 splice up: 6%

Results for Cc1ccc(C(=O)NCC(=O)NC2CCCC2)cc1 ?
FLuc counter: 3%; NPC1 promoter act: 0%; ELG1 genotoxic: 1%; p53 reactivation: -10%; Rab9 prom act: 0%; SMN2 splice up: 23%

Results for O=C(Nc1ccc(N2CCCCC2)c(Cl)c1)c1ccc2c(c1)OCCO2 ?
FLuc counter: 5.4µM*; NPC1 promoter act: 24%; ELG1 genotoxic: inconclusive; p53 reactivation: inconclusive; Rab9 prom act: 28%; SMN2 splice up: -61%

Results for Cc1ccc2nc(SCC(=O)N3CCN(c4ccccc4)CC3)[nH]c2c1 ?
FLuc counter: -11%; NPC1 promoter act: 1%; ELG1 genotoxic: -8%; p53 reactivation: -6%; Rab9 prom act: -3%

How did Cc1cccc(S(=O)(=O)Nc2cccc(-c3cn4ccsc4n3)c2)c1 do in these assays?
FLuc counter: inconclusive; NPC1 promoter act: -1%; ELG1 genotoxic: -6%; p53 reactivation: -15%; Rab9 prom act: 1%; SMN2 splice up: -32%

Results for Cc1ccc(N=CC2=C(O)CC(C)(C)CC2=O)nc1 ?
FLuc counter: 24µM*; NPC1 promoter act: 0%; ELG1 genotoxic: 1%; p53 reactivation: 4%; Rab9 prom act: 1%; SMN2 splice up: -9%

Results for COc1ccc(-n2c(=O)c(CCc3ccccc3)nc3cnc(N4CCNCC4)nc32)cc1 ?
SMN2 splice up: -7%

How did CCN(CCCNC(=O)CCn1c(=S)[nH]c2cc3c(cc2c1=O)OCO3)c1cccc(C)c1 do in these assays?
FLuc counter: 3%; NPC1 promoter act: -20%; ELG1 genotoxic: inconclusive; p53 reactivation: -2%; Rab9 prom act: -4%

How did COc1ccc(/C=C/C(=O)Oc2ccc(C)cc2)cc1 do in these assays?
FLuc counter: 12µM*; NPC1 promoter act: -3%; ELG1 genotoxic: -1%; Rab9 prom act: 10%

How did Clc1cccc(Nc2ncnc3ccc(Br)cc23)c1 do in these assays?
FLuc counter: -8%; NPC1 promoter act: inconclusive; ELG1 genotoxic: -15%; p53 reactivation: -2%; Rab9 prom act: 11%; SMN2 splice up: -12%

Results for Cc1ccc(S(=O)(=O)Nc2cccc(-c3cn4ccsc4n3)c2)cc1 ?
FLuc counter: inconclusive; NPC1 promoter act: -16%; ELG1 genotoxic: -6%; p53 reactivation: 10%; Rab9 prom act: -9%; SMN2 splice up: inconclusive

Results for COCC(=O)Nc1cc(Cl)ccc1C ?
FLuc counter: -3%; NPC1 promoter act: 3%; ELG1 genotoxic: 0%; p53 reactivation: 2%; Rab9 prom act: 1%; SMN2 splice up: -1%

Results for COCC(C)Nc1ncnc2c1cnn2-c1ccc(C)c(C)c1 (stereo not given) ?
FLuc counter: 6.7µM*

How did Cc1nc(CSc2ccc(Br)cc2)cs1 do in these assays?
FLuc counter: 17µM*; NPC1 promoter act: -1%; ELG1 genotoxic: 12%; p53 reactivation: 11%; Rab9 prom act: 4%

What do the screens show for `CCOC(=O)C1CCN(C(=O)C2CCCN(c3ncnc4c3nc3n4CCCCC3)C2)CC1` (stereo not given)?
FLuc counter: 0%; NPC1 promoter act: -9%; ELG1 genotoxic: -4%; p53 reactivation: -3%; Rab9 prom act: 3%

Results for CCOc1ccc(Cn2ccnc2)cc1[N+](=O)[O-] ?
FLuc counter: -1%; NPC1 promoter act: 3%; ELG1 genotoxic: 3%; p53 reactivation: -4%; Rab9 prom act: -3%; SMN2 splice up: 4%

How did COc1ccc(-c2cc(C(=O)N3CCCCCC3)c3cc(C)ccc3n2)cc1 do in these assays?
FLuc counter: 12µM*; NPC1 promoter act: -6%; ELG1 genotoxic: -3%; p53 reactivation: -4%; Rab9 prom act: 5%

Results for COc1ccccc1OCc1cc(C(=O)N2CCCC(OCc3cccnc3)C2)no1 (stereo not given) ?
FLuc counter: 13µM*; NPC1 promoter act: 1.8µM*; ELG1 genotoxic: 8.2µM*; p53 reactivation: 28%; Rab9 prom act: 2.5µM*

How did Cc1ccc(-c2nc(Nc3ccccc3)n[nH]2)cc1 do in these assays?
FLuc counter: 1.7µM*; NPC1 promoter act: 0.89µM*; ELG1 genotoxic: 0.65µM*; p53 reactivation: inconclusive; Rab9 prom act: 0.71µM*; SMN2 splice up: 3.5µM*

How did CCCCc1cc2c(cn1)=C(OC(=O)C1CCCC1)C(C)(OC(=O)CC)C(=O)C=2 (stereo not given) do in these assays?
SMN2 splice up: -2%[9.22 µM]

Results for COc1ccc(N(CC(=O)O)N=O)cc1 ?
SMN2 splice up: -3%[9.22 µM]

What do the screens show for `NC(N)=Nc1ccc(-c2ccc(N=C(N)N)cc2)cc1`?
SMN2 splice up: 2%[9.22 µM]
